Hit rate of the full screen: of about 410,000 compounds, about 2,400 (0.59%) were called active. For the sample, actives were picked, then their nearest neighbours and some compounds at random. Unmarked numbers belong to inactive results. No stated cut-off is given here; in the data, active means max activation above about 30%; inactive means the rest.

D(3) dopamine receptor (Homo sapiens), sequence (P35462 whole entry, looked up): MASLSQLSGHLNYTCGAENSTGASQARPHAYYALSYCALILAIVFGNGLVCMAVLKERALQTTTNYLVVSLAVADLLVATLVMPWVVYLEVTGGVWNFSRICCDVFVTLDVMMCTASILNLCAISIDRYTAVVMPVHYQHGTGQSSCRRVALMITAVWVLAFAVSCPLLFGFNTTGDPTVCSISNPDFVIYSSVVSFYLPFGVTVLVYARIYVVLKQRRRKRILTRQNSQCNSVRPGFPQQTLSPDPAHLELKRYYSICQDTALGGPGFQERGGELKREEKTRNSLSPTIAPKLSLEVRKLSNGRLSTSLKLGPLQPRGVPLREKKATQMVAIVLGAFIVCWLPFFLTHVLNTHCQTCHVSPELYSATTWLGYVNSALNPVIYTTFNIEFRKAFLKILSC

This test addresses D(3) dopamine receptor (Homo sapiens) (UniProt P35462). Kind of test: qHTS of D3 Dopamine Receptor Agonist: qHTS. Further: 0% is about no effect. To be noted: D3R DiscoveRx beta-arrestin cells, luminescence, 90 min; active compounds read high. The text has this:
D3 DARs represent a very important target for the treatment of several neuropsychiatric disorders. Indeed, one of the most promising therapeutic applications for the D3 DAR is in the area of addiction and related disorders. […] These findings have been observed with a number of addictive substances including cocaine, amphetamine, nicotine, and alcohol. […] Antagonism of the D3 DAR may also be therapeutic in the treatment of schizophrenia or psychosis. […] Since the D3 DAR is expressed in areas of the CNS associated with the control of mood and emotion, it has been hypothesized that selective antagonism of the D3 DAR may be effective in treating psychosis without inducing the motor side effects typically seen with D2 DAR antagonists.
This part of the project aims to discover novel agonist.
NIH Chemical Genomics Center [NCGC]
NIH Molecular Libraries Probe Centers Network [MLPCN]
Assay Submitter (PI): David Sibley, NINDS
Freshly passaged cells are plated in 1536 well white, solid bottom plates at a density of 1500 cells/well in 3microl of complete media. After an overnight incubation at 37 degrees C in 5% CO2, cells are loaded with 23nl of test compound from the compound library (as well as dopamine controls) using a 1536 pintool and incubated at 37 degrees C for 90 minutes. Two microliters of DiscoveRx reagent is then added to all cells, and they are incubated for an additional 30 - 60 minutes at room temperature. Following incubation, luminescence is measured on a ViewLux CCD-based luminometer reader using a 20 sec exposure time.
Background: qHTS replaces the single test concentration by a dilution series.
With `Cc1ccc(OC(=O)CSc2nnc(-c3cccs3)o2)cc1`, the max activation was 7.3%.

Turning to `COc1ccc(NC(=O)c2sc3nc(-c4cc5cccc(OC)c5oc4=O)[nH]c(=O)c3c2C)cc1`, the max activation is -8.2%.

On to `CCc1cc2c(N3CCN(c4nnc(CC)s4)CC3)ncnc2s1`, for which the max activation was 13.8%.

On to `Oc1ccc(Cl)c2c1CCC2`, for which the max activation is -6.75%.

Regarding `CCOC(=O)CSC1=C(C#N)C(c2sccc2C)CC(=O)N1` (stereo not given), the max activation was 31.9% (active).

For the compound `CC(C)CCNC(=O)c1[nH]c(C(F)(F)F)nc1-c1ccccc1`, the max activation is 83.5% (active).

Consider `Cc1cc(C)cc(C(=O)NCC(=O)OCC(=O)N2CCCCC2)c1`, for which the max activation was -0.844%.

`CC(C(=O)O)c1ccc(C2CCCCC2)c2ccccc12` (stereo not given): the max activation was 4%.

In the case of `O=CN1CCN(C(=O)c2ccc(Br)o2)CC1`, the max activation is -4.54%.

`Cc1ccccc1CNC(=O)c1cccc(NC(=O)c2nsc3ccccc23)c1`: the max activation is 8.47%.

For `COc1ccccc1CNS(=O)(=O)c1ccc2c(c1)NC(=O)CS2`, the max activation was 5.98%.

In the case of `Cc1ccc(S(=O)(=O)C(C#N)c2nc3ccccc3nc2N2CCCC2)cc1C` (stereo not given), the max activation was 44.8% (active).

Turning to `N#C/C(=C\c1cccc(F)c1)c1nc(-c2cc3c(ccc4ccccc43)oc2=O)cs1`, the max activation is 4.13%.

As to `COc1ccc([C@H]2CC(=O)C=C(c3ccc(CO)cc3)C2)cc1`, the max activation is 10.9%.

As to `CC1=C(/C=C/C(C)=C/C=C/C(C)=C/C=C/C=C(C)/C=C/C=C(C)/C=C/C2=C(C)CCCC2(C)C)C(C)(C)CCC1`, the max activation is -12.4%.

`COc1ccc(NC(=O)CSc2nc3ccccc3[nH]2)cc1`: the max activation was 0.0768%.

For `NC(=O)c1ncn([C@@H]2O[C@H](CNCc3cnc(N4CCOCC4)s3)[C@@H](O)[C@H]2O)n1`, the max activation is 0%.

In the case of `CC(=O)Nc1ccc(C(=O)CSc2nnc(Cc3ccccc3)o2)cc1`, the max activation was 46.1% (active).

As to `CS(=O)(=O)N1CCC(C(=O)N2CCN(c3ccccc3)CC2)CC1`, the max activation is 6.05%.

With `COc1ccc(C(=O)NC2CC2)cc1OC1CCN(C/C=C/c2ccccc2)CC1`, the max activation was -13.2%.

As for `CC(C)Oc1ccc(CNC(=O)C2CCN(c3nc4ccccc4n(C)c3=O)CC2)cc1`, the max activation was -5.52%.

Regarding `Cc1cc(C)cc(Nc2ncnc3onc(-c4ccc(F)cc4)c23)c1`, the max activation was 9.02%.

For `Cc1ccccc1Nc1nc(N)nc(COC(=O)CCC(=O)c2ccc(F)cc2)n1`, the max activation was 2.22%.

`COC(=O)C1(S(=O)(=O)C2(C(=O)OC)CCCC2)CCCC1`: the max activation is 31% (active).

As to `C/C=C/C=N/NC(=O)c1ccncc1`, the max activation is -12.6%.

For `CCCCNc1c(-c2cccc(Sc3ccc(OC)cc3)c2)nc2ccccn12`, the max activation was 13.9%.

Turning to `COc1ccc(OC)c(CCNC(=O)c2nn(C)c3c2CS(=O)(=O)c2ccccc2-3)c1`, the max activation is 2.65%.

For the compound `CCOc1ccc(Nc2oc(/C=C/c3ccc(F)cc3)nc2C#N)cc1`, the max activation is -13.3%.

In the case of `Cc1ccc(NC(=O)C2CCN(S(=O)(=O)c3cc(-c4noc(C)n4)ccc3C)CC2)c(C)c1`, the max activation is -12.1%.

With `COc1ccc(C(=O)c2oc3ccccc3c2NC(=O)COc2cccc(C)c2)cc1`, the max activation was -8.79%.

With `CCCCn1c(SCC(=O)NCC2CCCO2)nc2ccc(N3CCOCC3)cc2c1=O` (stereo not given), the max activation was 33% (active).

Consider `Cc1ccc2[nH]c3c(=O)n(CC(=O)NC(C)C)ncc3c2c1`, for which the max activation was 2.56%.

As to `CCc1ccccc1NC(=O)CSc1nc(C)c(C(=O)Nc2ccccc2)c(-c2ccc(Cl)cc2)c1C#N`, the max activation is 3.31%.

With `CO/N=C(\C(=O)N[C@@H]1C(=O)N2C(C(=O)O)=CCS[C@H]12)c1csc(N)n1`, the max activation was 3.03%.

`N#Cc1ccccc1Cn1cnc2nc3c(cc2c1=O)CCCC3`: the max activation was -7.33%.

`Cc1ccccc1CSc1nc2c([nH]c3ccccc32)c(=O)n1C`: the max activation is -3.75%.

Regarding `CCOc1ccc(S(=O)(=O)c2cn(Cc3ccccc3)c3ccc(OCC)cc3c2=O)cc1`, the max activation was 6.37%.

On to `COc1ccc2ncc3c(-c4ccc(C)c(C)c4)nn(CC(=O)NC4CCCC4)c3c2c1`, for which the max activation was -3.77%.

Regarding `Cc1ccc(C)c(N2CCN(Cc3nnc(-c4ccccc4)o3)CC2)c1`, the max activation is -22.5%.

As for `COc1ccc(OC)c(CN2CCN(C(=O)CNC(=O)c3cc(C)cc(C)c3)CC2)c1`, the max activation was 48.9% (active).

With `Cc1cccc(N2CCN(C(=O)c3ccc4c(c3)CCN4S(=O)(=O)c3ccccc3)CC2)c1C`, the max activation was -0.325%.

For the compound `CC(=O)Oc1ccccc1C(=O)Nc1ncc([N+](=O)[O-])s1`, the max activation is 6.84%.

`CCOc1ccc(OCC)c(Nc2nc3ccccc3n3nnnc23)c1`: the max activation is 5.21%.

As to `CCc1ccc(S(=O)(=O)n2ccnc2)cc1`, the max activation is 8.12%.

Take `CCC(=O)N1CCc2cc(S(=O)(=O)NC(C(=O)Nc3ccc(C(C)=O)cc3)C(C)C)ccc21` (stereo not given): the max activation is -16.2%.

`CC(=O)O[C@H]1CC[C@@]2(C)C(=CC[C@@H]3[C@@H]2CC[C@]2(C)C(c4cccnc4)=CC[C@@H]32)C1`: the max activation was 6.91%.

Consider `COc1ccc(-c2noc(CCC(=O)N3CCN(c4cccc(C)c4)CC3)n2)cc1`, for which the max activation was 35.7% (active).

As for `Cc1ccc(-n2c(SCC(=O)Nc3ncc(Cl)cc3Cl)nc3ccccc32)cc1`, the max activation is 39.8% (active).

`CCOc1ccc(-c2cc3c(=O)n(CC(=O)NCc4ccc(OC)cc4)ccn3n2)cc1`: the max activation was -2.91%.

Consider `CCN1C(=NCCc2cccnc2)N[C@@H](c2ccccc2)C(C(=O)OC)=C1C`, for which the max activation was -55.8%.

Take `O=C(CC1C(=O)NCCN1C(=O)c1ccc([N+](=O)[O-])cc1)Nc1cccc(Cl)c1` (stereo not given): the max activation is 38.6% (active).

As to `C=CCSC1=C(C#N)C(c2cc(Br)c(O)c(OC)c2)CC(=O)N1` (stereo not given), the max activation is 9.82%.

On to `Cc1oc2c(F)c(F)c(F)c(F)c2c1S(=O)(=O)Nc1cccc(C(F)(F)F)c1`, for which the max activation is 39.8% (active).

Take `COc1ccc(-n2c(=O)c3ccccc3n(Cc3ccccc3Cl)c2=O)cc1`: the max activation is 4.01%.

Turning to `Cc1ccc(C)c(N2CCN(C(=O)CCc3nc(-c4cccc(C(F)(F)F)c4)no3)CC2)c1`, the max activation is 11.8%.

For the origin of these results see PubChem BioAssay AID652048 (National Center for Advancing Translational Sciences (NCATS), 2013).
